± gives the standard deviation of the averaged measurements.
What was measured:
[1] = tested on: IL-6-GFP PC-9GR; assay: cell viability (CCK-8 OD) relative to DMSO control (fraction of control); higher = more viable cells; details: compound concentration: 10 uM; treatment time: 48 h
Method in brief: (§1)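 Compounds from a purchased library of 510 were each tested at a final 10 μM for 48 h on PC-9 and PC-9GR lung cancer cells plated at 3000 cells/well in 96-well plates. These cells overexpressed IL-6-GFP from a lentiviral construct. Viability came from CCK-8 absorbance, given as the optical density of each well over that of the vehicle control well, across independent replicates numbering two.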

[2] = tested on: IL-6-GFP PC-9; assay: as above; details: compound concentration: 10 uM; treatment time: 48 h
Method in brief: as §1

Row | SMILES | cell viability [1] | cell viability [2]
1 | CN(C)NC(=O)CCC(=O)O [Daminozide] | 1.09 ± 0.18 | 1.28 ± 0.05
2 | O=C(O)C1C2CCC(O2)C1C(=O)[O][Na] (stereo unspecified) [Sodium Demethylcantharidate] | 1.12 ± 0.29 | 1.31 ± 0.083
3 | CC(C)(C)NCC(O)c1ccccc1Cl.Cl (stereo unspecified) [Tulobuterol hydrochloride] | 1.07 ± 0.17 | 1.08 ± 0.15

Source: the supplement of paper PMC8866396
